Laboratory results as given in PubChem BioAssay (NCATS).
“And” between values parts separate entries of the source, which are not always exact repeats. Identical values can stand only once. Results filed as inconclusive are left out. Entries that show only a call come without a potency. The source made the active and inactive calls. Unless noted, calls come from the whole dose curve; as a rule, active = well fitted curve in the direction sought with a large enough effect; inconclusive = small, poorly fitted or top-dose-only effect, or another doubt; inactive = no such curve, though single readings can be large; an effect the other way counts as inactive or inconclusive.

What was measured:
[1] = tested on: 3D7; test: qHTS profiling for inhibitors of Plasmodium falciparum proliferation (AID 504749); note: nearly all actives have a fitted effect of over 60% in size; note: potency is the fitted concentration of half-maximal effect; details: P. falciparum in erythrocytes, SYBR Green DNA, 72 h; series mostly up to 28.7 µM
Procedure, shortened: (§1)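 Readout was DNA-dye fluorescence from lysed cultures, ex 485/em 535 nm. Parasitized red cells had grown 72 h with compound; data scaled between 0.29 uM artemisinin and DMSO wells and corrected using vehicle-only plates.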

[2] = tested on: CP185; test: as above; details: P. falciparum in erythrocytes, SYBR Green DNA, 72 h; series mostly up to 28.7 µM
Procedure, shortened: as §1

[3] = tested on: CP192; test: as above; details: P. falciparum in erythrocytes, SYBR Green DNA, 72 h; series mostly up to 28.7 µM
Procedure, shortened: as §1

[4] = tested on: CP194; test: as above; details: P. falciparum in erythrocytes, SYBR Green DNA, 72 h; series mostly up to 28.7 µM
Procedure, shortened: as §1

[5] = tested on: CP203; test: as above; details: P. falciparum in erythrocytes, SYBR Green DNA, 72 h; series mostly up to 28.7 µM
Procedure, shortened: as §1

[6] = tested on: CP238; test: as above; details: P. falciparum in erythrocytes, SYBR Green DNA, 72 h; series mostly up to 28.7 µM
Procedure, shortened: as §1

[7] = tested on: CP286; test: as above; details: P. falciparum in erythrocytes, SYBR Green DNA, 72 h; series mostly up to 28.7 µM
Procedure, shortened: as §1

[8] = tested on: CP305; test: as above; details: P. falciparum in erythrocytes, SYBR Green DNA, 72 h; series mostly up to 28.7 µM
Procedure, shortened: as §1

[9] = tested on: DIV30; test: as above; details: P. falciparum in erythrocytes, SYBR Green DNA, 72 h; series mostly up to 28.7 µM
Procedure, shortened: as §1

[10] = tested on: HB3; test: as above; details: P. falciparum in erythrocytes, SYBR Green DNA, 72 h; series mostly up to 28.7 µM
Procedure, shortened: as §1

[11] = tested on: P94_40; test: as above; details: P. falciparum in erythrocytes, SYBR Green DNA, 72 h; series mostly up to 28.7 µM
Procedure, shortened: as §1

[12] = tested on: PC49; test: as above; details: P. falciparum in erythrocytes, SYBR Green DNA, 72 h; series mostly up to 28.7 µM
Procedure, shortened: as §1

[13] = qHTS assay for small molecule antagonists of peroxisome proliferator-activated receptor delta signaling (AID 588535); details: HEK293T PPARd-UAS-bla, beta-lactamase FRET ratio, 18 h; 460 nm channel;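 note: cells co-treated with a PPAR-delta agonist as stimulator during compound exposure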
Procedure, shortened: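 Cells were seeded at 4000 per well in assay medium containing 2% charcoal/dextran FBS and held 5 hrs at 37 C. Compounds were then added for 18 hrs. CCF4 substrate was applied for 2 hrs at room temperature before fluorescence reading.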

[14] = target: Nuclear receptor subfamily 1 group I member 2 (Rattus norvegicus) (UniProt Q9R1A7); test: qHTS assay for small molecule activators of the rat pregnane X receptor (rPXR) signaling pathway (AID 651751; call rule not given here); details: rPXR reporter cells, luciferase (One-Glo), 24 h
[15] = target: Vitamin D3 receptor (Homo sapiens) (UniProt P11473); test: qHTS assay for small molecule antagonists of vitamin D receptor signaling (AID 588541; calls by dose curve;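 note: receptor activated by calcitriol during compound treatment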)
Procedure, shortened: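 VDR-UAS-bla HEK293T cells in 2% charcoal-stripped FBS were stimulated with 1-alpha,25-dihydroxyvitamin D3 (3 nM final) plus compound for 16 h at 37 C. The beta-lactamase CCF4 readout was normalized to 50 nM agonist and DMSO, and Hill fits gave IC50.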

[16] = qHTS assay for small molecule antagonists of retinoid X receptor alpha signaling (AID 588546; active = well fitted inhibition curve with a large enough effect in the signal ratio, with a control signal flat, not every such curve was filed as active; the % refers to the signal ratio;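 note: cells stimulated with 9-cis-retinoic acid as agonist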); details: HEK293T RXRa-UAS-bla, beta-lactamase ratio, antagonist mode; measured here: W530 green channel, cytotoxicity proxy
Procedure, shortened: (§2)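 Beta-lactamase reporter inhibition, read as CCF4 fluorescence ratio (ex 405, em 460/530 nm) after 2 h at RT. HEK293T UAS-bla cells, 2500/well, were stimulated with 9-cis-RA at 500 or 100 nM final alongside test compound for 18 h at 37 C.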

[17] = target: Retinoic acid receptor RXR-alpha (Homo sapiens) (UniProt P19793); test: as above; details: HEK293T RXRa-UAS-bla, beta-lactamase ratio, antagonist mode
Procedure, shortened: as §2

[18] = qHTS assay for environmental chemicals that activate the Aryl hydrocarbon Receptor (AhR) signaling pathway (AID 651777); details: 1A2-DRE human hepatoma cells, luciferase, 24 h; activation: stronger effect = higher value; note: nearly all actives have a fitted effect of over 15% in size
Procedure, shortened: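 Human hepatoma 1A2-DRE cells, stably carrying a dioxin response element and CYP1A2 promoter driving luciferase, were exposed to compounds for 24 hr at 37 C and 5% CO2. Luciferase signal was then read after 30 min One-Glo at room temperature.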

[19] = qHTS assay for small molecule agonists of the antioxidant response element (ARE) signaling pathway measured by Nrf2-dependant transcriptional activity (AID 720636; active = well fitted curve in the direction sought with a large enough effect in the repeat runs; an effect the other way counts as inactive or inconclusive)
Procedure, shortened: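 ARE-luc HepG2 cells carrying an Nrf2-responsive luciferase reporter were plated in medium with 1% dialyzed FBS, left 6 hr at 37 C to attach, then exposed to compound for 16 hr. Luciferase luminescence was read after ONE-Glo addition.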

[20] = qHTS assay for cell viability of the p53RE-bla HCT-116 cell line (AID 743292); note: nearly all actives have a fitted effect of over 55% in size
Procedure, shortened: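 CellSensor p53RE-bla HCT-116 cells, 4,000/well, preincubated 5 h at 37 C, then exposed to compounds in DMSO for 16 h at 37 C. Viability read as CellTiter-Glo luminescence (intracellular ATP) after 30 min at room temperature.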

Nuclear receptor subfamily 1 group I member 2 (Rattus norvegicus), sequence (Q9R1A7 whole entry, looked up): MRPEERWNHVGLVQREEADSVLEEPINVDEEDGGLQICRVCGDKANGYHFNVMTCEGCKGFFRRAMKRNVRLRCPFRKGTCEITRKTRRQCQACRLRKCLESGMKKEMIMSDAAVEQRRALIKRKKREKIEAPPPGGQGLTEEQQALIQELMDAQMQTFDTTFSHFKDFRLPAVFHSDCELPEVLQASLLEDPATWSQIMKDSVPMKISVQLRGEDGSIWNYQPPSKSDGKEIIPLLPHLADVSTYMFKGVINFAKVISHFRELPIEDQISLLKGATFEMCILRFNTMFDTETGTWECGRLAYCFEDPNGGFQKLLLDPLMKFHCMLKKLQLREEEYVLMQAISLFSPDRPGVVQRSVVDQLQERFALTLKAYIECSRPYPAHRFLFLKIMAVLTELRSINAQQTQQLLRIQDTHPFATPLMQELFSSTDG
Retinoic acid receptor RXR-alpha (Homo sapiens), sequence (P19793 whole entry, looked up): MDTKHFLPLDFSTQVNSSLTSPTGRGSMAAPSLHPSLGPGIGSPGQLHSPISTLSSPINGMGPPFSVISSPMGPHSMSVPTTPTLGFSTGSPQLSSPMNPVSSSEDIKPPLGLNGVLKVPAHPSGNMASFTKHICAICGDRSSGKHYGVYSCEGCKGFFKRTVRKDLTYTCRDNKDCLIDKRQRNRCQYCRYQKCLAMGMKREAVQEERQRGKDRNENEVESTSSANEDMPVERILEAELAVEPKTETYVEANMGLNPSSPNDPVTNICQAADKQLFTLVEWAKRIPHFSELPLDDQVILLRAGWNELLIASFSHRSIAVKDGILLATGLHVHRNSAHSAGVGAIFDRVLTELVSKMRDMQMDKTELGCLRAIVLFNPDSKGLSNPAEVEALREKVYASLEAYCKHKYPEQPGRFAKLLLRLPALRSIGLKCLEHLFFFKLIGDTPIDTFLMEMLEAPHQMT
Vitamin D3 receptor (Homo sapiens), sequence (P11473 whole entry, looked up): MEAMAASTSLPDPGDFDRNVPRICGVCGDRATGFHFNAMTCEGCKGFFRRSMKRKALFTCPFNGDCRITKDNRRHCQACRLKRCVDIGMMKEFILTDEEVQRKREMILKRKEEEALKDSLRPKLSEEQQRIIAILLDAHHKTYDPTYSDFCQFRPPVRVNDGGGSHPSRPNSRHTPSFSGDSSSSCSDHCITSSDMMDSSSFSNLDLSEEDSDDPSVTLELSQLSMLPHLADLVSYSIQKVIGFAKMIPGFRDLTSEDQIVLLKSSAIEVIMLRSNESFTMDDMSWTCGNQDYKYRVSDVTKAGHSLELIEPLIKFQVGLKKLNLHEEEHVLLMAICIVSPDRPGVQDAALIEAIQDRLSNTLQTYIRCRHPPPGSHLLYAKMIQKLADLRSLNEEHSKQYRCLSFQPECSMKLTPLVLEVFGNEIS

Compound | Potency [1] | Potency [2] | Potency [3] | Potency [4] | Potency [5] | Potency [6] | Potency [7] | Potency [8] | Potency [9] | Potency [10] | Potency [11] | Potency [12] | max response [13] | max response [14] | outcome [15] | max response [16] [%] | max response [17] | activation [18] | outcome [19] | Potency [20]
C[C@@H]1O[C@H](O[C@@H]2C=C3CC[C@H]4[C@@H](CC[C@]5(C)[C@@H](c6ccc(=O)oc6)CC[C@]45O)[C@@]3(C)CC2)[C@@H](O)[C@H](O)[C@@H]1O | inactive | inactive | inactive | inactive | inactive | inactive | inactive | inactive | inactive | inactive | inactive | inactive |  |  |  |  |  |  |  | 
CCN[C@]1(c2cccs2)CCCCC1=O | inactive | inactive | inactive | inactive | inactive | inactive | inactive | inactive | inactive | inactive |  | inactive |  |  |  |  |  |  |  | 
CN(C)[C@@H]1C(=O)C(C(N)=O)=C(O)[C@]2(O)C(=O)C3=C(O)c4c(O)ccc(Cl)c4[C@](C)(O)[C@H]3C[C@@H]12 | inactive | inactive | inactive | inactive | inactive | inactive | inactive | inactive | inactive | inactive | inactive | inactive |  |  |  |  |  |  |  | 
COc1cc(N)c(Cl)cc1C(=O)N[C@@H]1CN2CCC1CC2 | inactive | inactive | inactive | inactive | inactive | inactive | inactive | inactive | inactive | inactive | inactive | inactive |  |  |  |  |  |  |  | 
CNc1ccc(C(=O)CC(O)CCC(C)C2OC(=O)CC(O)CC(=O)CC(O)CC(O)CC(O)CC(O)CC3(O)CC(O)C(C(=O)OC)C(CC(O[C@@H]4OC(C)C(O)C(N)C4O)/C=C/C=C/C=C/C=C/C=C/C=C/C=C/C2C)O3)cc1 (stereo partly drawn) | inactive | inactive | inactive | inactive | inactive | inactive | inactive | inactive | inactive | inactive | inactive | inactive |  |  |  |  |  |  |  | 
CC([C@H](O)c1ccccc1)N(C)C (stereo partly drawn) | inactive | inactive | inactive | inactive | inactive | inactive | inactive | inactive | inactive | inactive | inactive | inactive |  |  |  |  |  |  |  | 
O=C1C(Cl)=C(Cl)C(=O)C(Cl)=C1Cl |  |  |  |  |  |  |  |  |  |  |  |  | -78.9% | -2.19% (inactive) |  |  |  |  |  | 
COc1cc2c(cc1OC)[C@@]13CCN4CC5=CCOC6CC(=O)N2C1[C@H]6[C@@H]5C[C@@H]43 (stereo partly drawn) | inactive | inactive | inactive | inactive | inactive | inactive | inactive | inactive | inactive | inactive | inactive | inactive |  |  |  |  |  |  |  | 
C=CC1CN2CCC1CC2C(OC(=O)OCC)c1ccnc2ccc(OC)cc12 (stereo not drawn) | 2.51 µM (active) | 8.91 µM (active) | 6.75 µM (active) | 6.01 µM (active) | 8.49 µM (active) | 8.91 µM (active) | 5.01 µM (active) | 9.53 µM (active) | 9.53 µM (active) | 6.31 µM (active) | 3.55 µM (active) | inactive |  |  |  |  |  |  |  | 
CCCCCCCCCc1ccc(O)cc1 |  |  |  |  |  |  |  |  |  |  |  |  | -9.37% and -27.9% | -1.03% (inactive) and 0.419% (inactive) | inactive | -16.1 | 0.938% (inactive) | 10.9% (inactive) and 1.36% (inactive) | inactive | inactive
CNC(=O)Oc1cccc2c1OC(C)(C)O2 |  |  |  |  |  |  |  |  |  |  |  |  | 28.5% | 2.1% (inactive) | inactive | -10.6 | -16.4% (inactive) | 1.33% (inactive) | inactive | inactive
